T1: UNK ZnF1-3 (human, UniProt Q9C0B0 31-174)
T1 sequence: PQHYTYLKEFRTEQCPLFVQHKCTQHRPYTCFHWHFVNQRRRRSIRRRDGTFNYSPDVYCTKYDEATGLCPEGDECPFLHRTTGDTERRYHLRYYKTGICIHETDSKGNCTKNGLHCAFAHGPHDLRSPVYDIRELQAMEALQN

B1: chr8:59488481:59488482:+_ENSG00000137575_ENST00000447182|hu_mus|motif|central (ssRNA)
RNA: GGGAGUUCUACAGUCCGACGAUCUCCAGCAUCGUUACCUGUCACAGGUGCUACCAUAUAGUUCACACUGGAUGGUCUUGCGGCCAACCCUUGUGCUGGUGCUCCAGAGACCAUGGGCAUGCUCUCACAUAUUUCAGCUUCAUUCAACAGAGGAUUGAGCAUCA
B2: chr11:77340908:77340909:-_ENSG00000074201_ENST00000525064|hu_hu|hu_hu_hu_mus_True|8_108 (ssRNA)
RNA: GGGAGUUCUACAGUCCGACGAUCGUUUCGGUCCCUGGACACCGCAUGUAAACUAAUGGUGGGGUAUUCCAGUGAGAAUCCUAAUCCCGAACCAUCUAACCAGGACAGGCGGCUCUCCGCGAUGUAAAGGGUACCAGUGCCGAGCAACAGAGGAUUGAGCAUCA
B3: chr3:119217614:119217615:+_ENSG00000113845_ENST00000264244|hu_hu|FALSE|FALSE (ssRNA)
RNA: GGGAGUUCUACAGUCCGACGAUCCUCUACAGAGAAAGCUCCGCGGUGCCGGUGGCGGCACCUCCAUGGCCUUCUCUCGACCUACGGACAAACUUGAGCGCUCAGGACUUCAAGUCCUCGCGGACGUGCCGCGGGAGAGCGUAACAACAGAGGAUUGAGCAUCA
B4: 60766971_60767091_3885_CDS_ENSG00000011028_ENST00000303375|human|control|control (ssRNA)
RNA: GGGAGUUCUACAGUCCGACGAUCCGUGCGCAGCCCUCGGGCAGCCUGCGUGAGGAAGGCCUGGGUGUAGGGGUCGGGCACGUAGGCCAGGCUGGCAUUGCGGCUCUCACACAGCAGGAGGGCAUCGUGCCAGCGCAGCGGCUUCAACAGAGGAUUGAGCAUCA
B5: chr12:55960871:55960872:-_ENSMUSG00000062929_ENSMUST00000078124|mus_mus|motif|central (ssRNA)
RNA: GGGAGUUCUACAGUCCGACGAUCUACUAAGCUUUAAGACUGCUAUACGAUUUUUUUUUCCCAAUUCAUUUUGGAAAAGCGGUGAAGGAACUGUGGCUGAGACAAACAUUCCUAAACAUCACAAUCAUCAUUAACCUUCGAAUGCAACAGAGGAUUGAGCAUCA
B6: chr12:39763582:39763583:-_ENSG00000139116_ENST00000544797|hu_hu|FALSE|FALSE (ssRNA)
RNA: GGGAGUUCUACAGUCCGACGAUCCUCUAAGAAUUGGGCAUUCACUUUAAAAUCUGGAGCAGGAAGCCCAUUUUUAAUUGCUAUGUGUUUUUUUUCUUCAAUACUCUUAAAAAGGUGUUUAACAGCUCGAGAAAUAAUACCCAGCAACAGAGGAUUGAGCAUCA
B7: chr17:26793470:26793471:+_ENSMUSG00000001576_ENSMUST00000167662|mus_mus|FALSE|FALSE (ssRNA)
RNA: GGGAGUUCUACAGUCCGACGAUCAUUGGAAUCAGAGGAAAAAUUACAAAUGGCAGAGAAUCCAGCUACCCAUAAGAGACUAUUUAAGAAAAACAAAACCAAAACCAAACAAAAACAAAAAACCCCAAAACUUCCUACUGCAGGCAACAGAGGAUUGAGCAUCA
B8: chr16:45711415:45711416:-_ENSMUSG00000022658_ENSMUST00000096057|mus_hu|FALSE|FALSE (ssRNA)
RNA: GGGAGUUCUACAGUCCGACGAUCUUAUUAGGUGCAUUCUAUAAGUUGAAGAGGAGAAUUUUUGGCAAAUAAAUAAAUAAAUAAAUAAAUAAUCAAACAGAGACUCUGGGGCCCGAGGAGCUCAGGAAAACGGAAGCGGAGUCUCAACAGAGGAUUGAGCAUCA
B9: 36507729_36507849_895_3pUTR_ENSMUSG00000043671_ENSMUST00000051377|mouse|control|control (ssRNA)
RNA: GGGAGUUCUACAGUCCGACGAUCGAAAGAGGCUGUAAAUUUGGUCUCAGGAAGUAGGUAAUUGCUGCAAUCUGAAUUGCAAAAAAAGGCAGAGCCCAGUUCUCCCUCAGCGGGAUGGUAAACUCGACUCUUGUGGUGUCUAUUCAACAGAGGAUUGAGCAUCA
B10: chr1:66459500:66459501:+_ENSMUSG00000015222_ENSMUST00000114013|mus_hu|motif|central (ssRNA)
RNA: GGGAGUUCUACAGUCCGACGAUCUAAAAAGGCAGGGGCAAAGGGCGAUGUUUCUGUAACUAUUUCAUUCUUCAUGACAUCGGAAGGAAGAGUGAAGCUUCCCCCUUGAAAGGGACUUGGCAUGGGAGAAUCAAACUGUUUCCCCAACAGAGGAUUGAGCAUCA
B11: chr22:38881817:38881818:-_ENSG00000100201_ENST00000396821|hu_hu|motif|central (ssRNA)
RNA: GGGAGUUCUACAGUCCGACGAUCUUAUUCCAGACUGGAUCAUUUUGGUGGGCAGAAGAAACCUGGCAGUGAAUUCGGACGGAUCUGCAUGAAAAGACAAAUCACGAUGGUUGGGGGGAAAAAUUAAAAAAAAAAAAAGAAAAACAACAGAGGAUUGAGCAUCA
B12: 193603509_193603629_2668_3pUTR_ENSMUSG00000026623_ENSMUST00000110855|mouse|control|control (ssRNA)
RNA: GGGAGUUCUACAGUCCGACGAUCUAAAUCACAUGAACAAAAGGACAAAUCUUUCAAAAGGUUUCUACGAUGAACAGAAACUUGCUUGGCUUUGCCCUCUUAGAAGACGACUGGAAGAGACUGGGAAGUGUUUUUGAGCUGCUGCAACAGAGGAUUGAGCAUCA
B13: chr22:38881817:38881818:-_ENSG00000100201_ENST00000396821|hu_hu|FALSE|FALSE (ssRNA)
RNA: B11 RNA with G76U, G77A, G80U, G81A
B14: 87419285_87419405_2552_3pUTR_ENSMUSG00000028496_ENSMUST00000078090|mouse|control|control (ssRNA)
RNA: GGGAGUUCUACAGUCCGACGAUCGAAAAUCAAGGUGGCUAUUUGGUCCCCCCAGUUGGUAACUAUGUCCUGGAACUGGGAAAACAAAGAUGGAAACCAUAGACUGCAACAAGUUAAAGGACCUGGGAAGAGUUGGUGGAAAGUCAACAGAGGAUUGAGCAUCA

Numbering of substitutions follows the chain as printed. Whole data set: some 24,000 sequences, median “enrichment r” near 0.99, cut for the highest 2% near 3.7. For the sample, the highest values were picked, then their nearest neighbours and some sequences at random.

In this assay the target is T1, UNK ZnF1-3. Kind of assay: nsRBNS (natural sequence RNA bind-n-seq); RBNS binding buffer (assumed for nsRBNS): 25 mM Tris pH 7.5, 150 mM KCl, 3 mM MgCl2, 0.01% Triton X-100, 500 ug/ml BSA, 20 U/ml SUPERase-In, 4 C; UNK is unkempt and MSI1 is Musashi-1; names of the RNAs are library labels; protein concentration not given here; high values mean tight binding.
Regarding B1, the binding signal was determined as 0.558 enrichment R.
In turn, B2 came in with a binding signal of 1.38 enrichment R.
Take B3: the binding signal came out at 0.297 enrichment R.
Regarding B4, the binding signal is 0.311 enrichment R.
Take B5: the binding signal was 0.982 enrichment R.
In turn, B6 returned a binding signal of 2.47 enrichment R.
For B7 the value was 3.74 enrichment R; for B8, 13.2 enrichment R; for B9, 0.793 enrichment R.
B10 showed a binding signal of 0.819 enrichment R.
Regarding B11, the binding signal was 13.5 enrichment R.
For B12 the value was 1.27 enrichment R; for B13, 11.1 enrichment R; for B14, 1.56 enrichment R.

The values are drawn from publication PMC12136788.
